Hit rate of the full screen: of about 350,000 compounds, about 5,500 (1.6%) were called active.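 Rule for the calls: active = significant combined selectivity score with lowered wild-type GFP, culture density cut under 30%, mutant RFP and density less affected; inactive = any of these conditions unmet.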 Many of the other results were omitted from the sample, so actives are more common in it than they were.

The experiment can be described thus: reduced GFP signal of wild-type E. coli, primary screen, bacterial rRNA inhibitor project, GFP/RFP fluorescence, OD600, single point (AID 720706). As to conditions: E. coli WT GFP vs humanized-ribosome RFP mutants, 24 h; GFP signal change (wild-type ribosome): stronger effect = lower value, DMSO median 0, no signal -100; OD600 change: measured here: OD600 growth, DMSO median 0, no signal -100; RFP signal change: measured here: RFP humanized mutant strains, DMSO median 0, no signal -100, concentration not given here.
For the molecule `Cc1cc(NC(=O)Nc2ccc(Cl)cc2)n(-c2ccccc2)n1`, the GFP signal change (wild-type ribosome) is -29.1% (inactive), the OD600 change was -32.4% and the RFP signal change was 2.41%.

For `Cc1ccc(S(=O)(=O)N2CCN(c3ccccc3)CC2)cc1C`, the GFP signal change (wild-type ribosome) was -16.3% (inactive), the OD600 change came to -15.2% and the RFP signal change is -8.46%.

As to `CC(C)CNS(=O)(=O)c1ccc(CCC(=O)NCc2ccc(Cl)cc2)cc1`, the GFP signal change (wild-type ribosome) was 10.8% (inactive), the OD600 change was 11.2% and the RFP signal change is -2.51%.

Take `O=C(Cc1cccs1)N/N=C/c1ccc(OCc2ccccc2)cc1`: the GFP signal change (wild-type ribosome) was 6.88% (inactive), the OD600 change was -2.65% and the RFP signal change is -8.12%.

Take `Cc1cccc(CS(=O)(=O)c2ncc(Cl)c(C(=O)Nc3ccc(F)cc3)n2)c1`: the GFP signal change (wild-type ribosome) is 6.16% (inactive), the OD600 change was 2.7% and the RFP signal change is -4.49%.

With `CCc1cccc(C)c1N1C(=O)CN(Cc2ccccc2)C1=S`, the GFP signal change (wild-type ribosome) is 1.91% (inactive), the OD600 change is -44.9% and the RFP signal change is -8.39%.

As to `CC(C)NC(=O)N(C)C[C@H]1OCc2ccccc2-c2c(n(C)c3ccccc23)C(=O)N([C@H](C)CO)C[C@@H]1C`, the GFP signal change (wild-type ribosome) was 0.94% (inactive), the OD600 change came out at 5.88% and the RFP signal change is -4.42%.

Turning to `Cc1ccc(C)c(NC(=O)c2cc(-c3cc(C)cc(C)c3O)n[nH]2)c1`, the GFP signal change (wild-type ribosome) was -26.5% (active), the OD600 change was -6.64% and the RFP signal change was -4.96%.

Turning to `O=C(Nc1nnc(Cc2ccc(Cl)cc2)s1)c1ccncc1`, the GFP signal change (wild-type ribosome) is -25.9% (active), the OD600 change was 0.397% and the RFP signal change was 10.4%.

Consider `Cc1cccc(Nc2nc(-c3ccccc3)cs2)n1`, for which the GFP signal change (wild-type ribosome) is -36.3% (active), the OD600 change was -28.1% and the RFP signal change was -6.26%.

Take `CC(NC(=O)c1ccccc1)C(=O)OCC(=O)Nc1cccc(S(=O)(=O)N2CCCC2)c1` (stereo unspecified): the GFP signal change (wild-type ribosome) is -2.56% (inactive), the OD600 change is 4.84% and the RFP signal change was -0.0785%.

With `CCN(CC)CCn1c2c(c(SCC(=O)Nc3nc4ccccc4s3)nc1=O)CCCC2`, the GFP signal change (wild-type ribosome) was -8.54% (inactive), the OD600 change was found to be -9.96% and the RFP signal change is 4.44%.

In the case of `Cc1cccc(C)c1NC(=O)CNC(=O)Cc1ccc(Br)cc1`, the GFP signal change (wild-type ribosome) is 8.56% (inactive), the OD600 change was 16.5% and the RFP signal change was -1.39%.

In the case of `COc1ccc(-c2cnc3c(c2)C(=O)N([C@H](C)CO)C[C@@H](C)[C@H](CN(C)C(=O)Cc2ccncc2)O3)cc1`, the GFP signal change (wild-type ribosome) was -1.52% (inactive), the OD600 change was 2.2% and the RFP signal change was determined as -0.471%.

Turning to `COc1cccc(S(=O)(=O)N2C[C@@H](O)COC[C@H]3O[C@@H](CC(=O)N4CCOCC4)CC[C@@H]32)c1`, the GFP signal change (wild-type ribosome) is 0.378% (inactive), the OD600 change came to -0.728% and the RFP signal change is -3.58%.

`CCC(=O)N1CC(=O)N2[C@H](CO)[C@@H](c3ccc(-c4ccc(C(=O)N(C)C)cc4)cc3)[C@H]2C1`: the GFP signal change (wild-type ribosome) was 4.58% (inactive), the OD600 change is 2.18% and the RFP signal change was -2.34%.

Regarding `C[C@H](CO)N1C[C@H](C)[C@H](CN(C)S(=O)(=O)c2cccs2)Oc2c(NS(=O)(=O)c3ccc(Cl)cc3)cccc2C1=O`, the GFP signal change (wild-type ribosome) is -5.17% (inactive), the OD600 change was -6.49% and the RFP signal change is 3.43%.

With `C[C@@H]1CCCCO[C@H](CN(C)S(=O)(=O)c2ccc(Cl)cc2)[C@H](C)CN([C@@H](C)CO)C(=O)c2cc(NS(=O)(=O)c3cn(C)cn3)ccc2O1`, the GFP signal change (wild-type ribosome) was -4.15% (inactive), the OD600 change is -10.5% and the RFP signal change is 3.24%.

For `COc1ccc(S(=O)(=O)N(C)C[C@@H]2Oc3ccc(NC(=O)CCC(F)(F)F)cc3C(=O)N([C@@H](C)CO)C[C@@H]2C)cc1`, the GFP signal change (wild-type ribosome) is 2.48% (inactive), the OD600 change was 3.34% and the RFP signal change was -0.798%.

For the molecule `CCOC(=O)C1=C(N)N(c2ccc(C)cc2)C2=C(C(=O)CCC2)C1c1cccs1` (stereo unspecified), the GFP signal change (wild-type ribosome) is -21.7% (active), the OD600 change is -17.5% and the RFP signal change was 0.496%.

On to `O=S1(=O)CCOC[C@H](Cc2ccccc2)N1Cc1ccccc1Br`, for which the GFP signal change (wild-type ribosome) was -13.5% (inactive), the OD600 change worked out at -12.2% and the RFP signal change was -2.23%.

For the molecule `O=C(Cn1cc(/C=N/NC(=O)c2cccc(C(F)(F)F)c2)c2ccccc21)Nc1ccc(F)cc1`, the GFP signal change (wild-type ribosome) was -1.48% (inactive), the OD600 change is -0.221% and the RFP signal change is -3.15%.

On to `COC(=O)C1=C(C)N(Cc2ccc(C(F)(F)F)cc2)C(=NCc2ccccc2)NC1c1ccccc1C(F)(F)F` (stereo unspecified), for which the GFP signal change (wild-type ribosome) is -44.7% (inactive), the OD600 change is -75.3% and the RFP signal change is -10.2%.

For `O=C(CCNC(=O)c1ccc(Br)cc1)Nc1cccc(S(=O)(=O)N2CCCCC2)c1`, the GFP signal change (wild-type ribosome) was -12.3% (inactive), the OD600 change is -43.3% and the RFP signal change was 1.03%.

Take `CN(C)c1nc(=Nc2cccc(Cl)c2)ss1`: the GFP signal change (wild-type ribosome) is -20.6% (active), the OD600 change was -16.1% and the RFP signal change worked out at 6.27%.

In the case of `O=C(C1CCC1)N1CC2(C1)[C@H](c1ccccc1)[C@H](CO)N2Cc1nccs1`, the GFP signal change (wild-type ribosome) is 2.78% (inactive), the OD600 change was 3.6% and the RFP signal change is -2.04%.

For `O=C1Nc2ccccc2NC(c2ccc3c(c2)OCO3)=C1N(Cc1ccc(F)cc1)C(=O)c1ccco1`, the GFP signal change (wild-type ribosome) is -28.3% (active), the OD600 change was -22.6% and the RFP signal change was 8%.

`O=C(NCC[C@@H]1CC[C@@H](NC(=O)C2CCCC2)[C@H](CO)O1)c1cnccn1`: the GFP signal change (wild-type ribosome) was 3.79% (inactive), the OD600 change is 7.83% and the RFP signal change was -1.44%.

For `CCc1nc2ccccc2c(C(=O)NCc2ccc(OC)cc2)c1C`, the GFP signal change (wild-type ribosome) was -3.42% (inactive), the OD600 change is -5.87% and the RFP signal change stood at -3.53%.

With `CC(C)n1c(=S)[nH]c2cc(C(F)(F)F)ccc21`, the GFP signal change (wild-type ribosome) was -0.904% (inactive), the OD600 change came to -3.6% and the RFP signal change was -3.06%.

Take `O=C(C[C@@H]1C[C@H]2c3cc(NS(=O)(=O)c4ccc(F)cc4)ccc3O[C@H]2[C@H](CO)O1)NCCc1ccccc1`: the GFP signal change (wild-type ribosome) was 0.771% (inactive), the OD600 change stood at -17.4% and the RFP signal change is 2.06%.

Turning to `CO[C@H]1CN(C)C(=O)c2ccc(NC(C)=O)cc2OC[C@@H](C)N(C(=O)CN(C)C)C[C@@H]1C`, the GFP signal change (wild-type ribosome) was -1.24% (inactive), the OD600 change is 6.54% and the RFP signal change was -4.25%.

The record behind these values is PubChem BioAssay AID720706 (Broad Institute, 2013).
